# Test results: the supplement of paper PMC8975748
# Structures can show the parent of a compound that is named as a salt.
# Tested on: Saccharomyces cerevisiae BY4741 SeMeCo community
# Experiment: z-score of subpopulation abundance vs DMSO median, subpopulation auxotrophic for UM; higher = larger share of this subpopulation than in DMSO controls
# Settings: 10 µM; 24 h; SM minimal medium; subpopulation (auxotrophy): UM
# Protocol: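 Fluorescent four-plasmid SeMeCo (self-establishing metabolically cooperating S. cerevisiae BY4741 community; plasmids pH-mRuby2, pL-mWasabi, pU-eCFP, pM-TagRFP657) was grown 24 h in minimal SM medium with each Selleck FDA-approved drug at 10 µM in 384-well plates. Cells were fixed and imaged by high-content confocal microscopy. For each auxotrophic subpopulation (and the prototroph), a z-score gives the deviation from the DMSO vehicle-control population median.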
row,SMILES,z-score of subpopulation abundance
1,OB1OCc2cc(F)ccc21 [Tavaborole (AN-2690)],7.1
2,CC[C@H]1OC(=O)C[C@@H](O)[C@H](C)[C@@H](O[C@@H]2O[C@H](C)[C@@H](O)[C@H](N(C)C)[C@H]2O)[C@@H](CCN2C[C@H](C)C[C@H](C)C2)C[C@@H](C)C(=O)/C=C/C(C)=C/[C@@H]1CO[C@@H]1O[C@H](C)[C@@H](O)[C@@H](OC)[C@H]1OC [Tilmicosin],0.65
3,CCN[C@@H]1C[C@H](N)[C@@H](O[C@H]2OC(CN)=CC[C@H]2N)[C@H](O)[C@H]1O[C@H]1OC[C@](C)(O)[C@H](NC)[C@H]1O [Netilmicin Sulfate],0.17
4,Cc1nc(C)c(Cl)c(O)c1Cl [Clopidol],-0.13
5,CC(=O)[C@H]1CC[C@H]2[C@@H]3CCC4=CC(=O)CC[C@]4(C)[C@H]3CC[C@]12C [Progesterone],0.01
6,Cc1cc(O)cc(C)c1Cl [Chloroxylenol],1.27
7,N/C(=N\N=C\c1ccc(Cl)cc1)N/N=C/c1ccc(Cl)cc1 [Robenidine Hydrochoride],6.84
8,Cc1cccc(Nc2ccccc2C(=O)O)c1C [Mefenamic Acid],-0.74
9,C#CCN[C@@H]1CCc2ccccc21 [Rasagiline Mesylate],-0.05
10,CC1(C)[C@H](C(=O)O)N2C(=O)C[C@H]2S1(=O)=O [Sulbactam sodium],1.22
11,Clc1ccc(COC(Cn2ccnc2)c2ccc(Cl)cc2Cl)c(Cl)c1 (stereo not given) [Miconazole],1.59
12,CCCN1CCCC[C@H]1C(=O)Nc1c(C)cccc1C [Ropivacaine],-0.14
13,CC1(C)S[C@@H]2[C@H](NC(=O)[C@H](NC(=O)N3CCNC3=O)c3ccccc3)C(=O)N2[C@H]1C(=O)O [Azlocillin sodium salt],-1.29
14,CCCN[C@H]1CCc2nc(N)sc2C1 [Pramipexole dihydrochloride],0.32
15,CCCNC(C)C(=O)Nc1ccccc1C (stereo not given) [Prilocaine hydrochloride],0.54
16,C[C@@H](c1ncncc1F)[C@](O)(Cn1cncn1)c1ccc(F)cc1F [Voriconazole],16.4
17,CC[C@H](C)C(=O)O[C@H]1C[C@H](O)C=C2C=C[C@H](C)[C@H](CC[C@@H](O)C[C@@H](O)CC(=O)O)[C@H]21 [Pravastatin],1.36
18,CCC(=O)O[C@@H]1CC(=O)O[C@H](C)C/C=C/C=C/[C@H](O)[C@H](C)C[C@H](CC=O)[C@H](O[C@@H]2O[C@H](C)[C@@H](O[C@H]3C[C@@](C)(O)[C@@H](OC(=O)CC)[C@H](C)O3)[C@H](N(C)C)[C@H]2O)[C@H]1OC [Midecamycin],-0.3
19,CCCCCCCCCCCCCCCC[N+](C)(C)C [Cetrimonium Bromide (CTAB)],12.1
20,C[C@@H]1C/C=C/C=C/C=C/C=C/[C@H](O[C@@H]2O[C@H](C)[C@@H](O)[C@H](N)[C@@H]2O)C[C@@H]2O[C@](O)(C[C@@H](O)C[C@H]3O[C@@H]3/C=C/C(=O)O1)C[C@H](O)[C@H]2C(=O)O [Natamycin],9.97

row,SMILES,z-score of subpopulation abundance
1,CC1=C(C(=O)O)N2C(=O)[C@@H](NC(=O)[C@H](N)C3=CCC=CC3)[C@H]2SC1 [Cefradine],-0.6
2,CNCc1cc(-c2ccccc2F)n(S(=O)(=O)c2cccnc2)c1 [Vonoprazan Fumarate (TAK-438)],-0.09
3,CCN(CC)CCOc1ccc(C(=C(Cl)c2ccccc2)c2ccccc2)cc1 [Clomifene citrate],0.9
4,CCCOc1ccc2[nH]c(NC(=O)OC)nc2c1 [Oxibendazole],1.39
5,O=C(O)c1ccccc1C(=O)Nc1ccc(S(=O)(=O)Nc2nccs2)cc1 [Phthalylsulfathiazole],1.23
6,Nc1c(CC(=O)O)cccc1C(=O)c1ccccc1 [Amfenac Sodium Monohydrate],-0.16
7,Oc1ccc(C2CNCCc3c2cc(O)c(O)c3Cl)cc1 (stereo not given) [Fenoldopam mesylate],-1.9
8,C#C[C@]1(O)CC[C@H]2[C@@H]3CCC4=CC(=O)CC[C@@H]4[C@H]3C(=C)C[C@@]21CC [Etonogestrel],0.08
9,OC(CCCN1CCCCC1)(c1ccccc1)c1ccccc1 [Diphenidol HCl],1.63
10,C(=C\c1ccccc1)/CN1CCN(C(c2ccccc2)c2ccccc2)CC1 [Cinnarizine],1.3
11,CN(C)CCn1nnnc1SCC1=C(C(=O)O)N2C(=O)[C@@H](NC(=O)Cc3csc(N)n3)[C@H]2SC1 [Cefotiam hydrochloride],1.04
12,NCCNc1ccc(NCCN)c2c1C(=O)c1ccncc1C2=O [Pixantrone Maleate],-7.68
13,COc1cccc2c1C(=O)c1c(O)c3c(c(O)c1C2=O)C[C@@](O)(C(=O)CO)C[C@@H]3O[C@H]1C[C@H](N)[C@H](O[C@@H]2CCCCO2)[C@H](C)O1 [Pirarubicin],-3.46
14,N#C/C(=C1/SC[C@@H](c2ccc(Cl)cc2Cl)S1)n1ccnc1 [Luliconazole],11.7
15,C=C[C@H]1CN2CC[C@H]1C[C@H]2[C@H](O)c1ccnc2ccc(OC)cc12 [Quinine HCl Dihydrate],1.09
16,CC[C@@H]1/C=C(\C)C[C@H](C)C[C@H](OC)[C@H]2O[C@@](O)(C(=O)C(=O)N3CCCC[C@H]3C(=O)O[C@H](/C(C)=C/[C@@H]3CC[C@H](Cl)[C@H](OC)C3)[C@H](C)[C@@H](O)CC1=O)[C@H](C)C[C@@H]2OC [Pimecrolimus],-0.8
17,Cc1cccc(N(C)C(=S)Oc2ccc3ccccc3c2)c1 [Tolnaftate],-0.08
18,C=C1CCN([C@H](C)[C@](O)(Cn2cncn2)c2ccc(F)cc2F)CC1 [Efinaconazole],16.2
19,COc1cc2c(cc1OC)-c1cc3ccc(OC)c(OC)c3c[n+]1CC2 [Palmatine],-0.01
20,CNCCCN1c2ccccc2CCc2ccccc21 [Desipramine Hydrochloride],-0.43
